Hit rate of the full screen: of about 52,000 compounds, about 4,300 (8.3%) were called active. The entries come from a sample that favours actives as a whole. Unmarked numbers belong to inactive results. Rule as the data show it: active = survival mostly below about 52% (no sharp cut-off); inactive = mostly above about 56%.
System: DeltatarO mutant
Assay: S. aureus survival, RN4220 and DeltatarO strains – OD600, teichoic acid synthesis inhibitors, primary screen (AID 463173)
Conditions: S. aureus RN4220 wild type/DeltatarO growth, OD600, 18 h, active compounds read low, screened at 18.75 µg/mL (by protocol)

Compound | survival
CCSc1ncc(Cl)c(C(=O)Nc2ccc(S(=O)(=O)N(C)c3ccccc3)cc2)n1 | 71%
COc1ccccc1OCc1nc(-c2cccc(C)c2)no1 | -3% (active)
COc1ccc(Br)cc1S(=O)(=O)Nc1cc(-c2cn3ccccc3n2)ccc1C | 43% (active)
Cc1ccc(S(=O)(=O)c2nc(-c3ccc(F)cc3)oc2SCC(=O)c2ccccc2)cc1 | 47% (active)
COc1ccc(-c2nc3ccccc3o2)cc1NC(=O)Cc1ccc(Cl)cc1 | 54%
Cc1ccc(NC(=O)c2oc3ccccc3c2NC(=O)c2cc3ccccc3o2)cc1 | 94%
CCOC(=O)c1ccc(NC(=O)C2CC(=O)N3CCCN=C3S2)cc1 (configuration not stated) | 94%
COc1ccc(-n2c(C)nnc2SCc2nc(-c3ccc(OC)c(OC)c3)no2)cc1 | 71%
Cc1ccc2oc(C(=O)Nc3cccc(-c4nc5ccccc5s4)c3)c(C)c2c1 | 55%
O=C(NCc1ccccc1F)C(=O)NCC(c1cccs1)S(=O)(=O)c1cccs1 (configuration not stated) | 83%
O=C(CN1C(=O)C2(SCC(=O)N2c2cccc(Cl)c2)c2ccccc21)NC1CCCCC1 (configuration not stated) | 86%
CCOc1ccc(NC(=O)Cn2c(=O)n(-c3ccccc3)c(=O)c3c4c(sc32)CCCC4)cc1 | 90% (active)
COc1ccc(CCN2C(=O)NC(NC(=O)c3ccccc3OC)(C(F)(F)F)C2=O)cc1OC (configuration not stated) | 77%
COc1ccc(/C=C/C(=O)Nc2ccc(Cl)c(Cl)c2)cc1 | 66%
COc1ccc(-c2cc(C(=O)O)n(Cc3ccccc3)n2)cc1 | 76%
CN(c1ncnc2c1c(-c1ccccc1)cn2-c1cccc(Cl)c1)C1CCCCC1 | 83%
Cc1cccc(NC(=O)CCn2cnnn2)c1 | 79%
CC(C)COc1ccc(C(=O)Nc2cc(-c3ccccc3)no2)cc1 | 85%
COc1ccc2c(CNCc3cccs3)c(C(=O)O)n(Cc3cccc(F)c3)c2c1 | 72%
O=C(CC1(O)C(=O)N(CCc2ccccc2)c2ccc(Br)cc21)c1ccc(F)cc1 (configuration not stated) | 55%
COc1cccc2cc(-c3nc(-c4cccs4)no3)c(=O)oc12 | 67%

Compound | survival
CCn1c(CNC(=O)C(OC)c2ccccc2)nnc1SC (configuration not stated) | 87%
O=C(NCc1ccc(F)cc1)c1cnc(N2CCOCC2)c2ccccc12 | 95%
CC(C)c1ccc(CNc2n[nH]c(-c3ccco3)n2)cc1 | 80%
CCOc1ccc(CCNC(=O)c2cc3c(s2)-c2c(C)cccc2OC3)cc1 | 98%
OC(CNCc1ccccn1)COc1ccc(OCC(O)CNCc2ccccn2)cc1 (configuration not stated) | 96%
COC(=O)c1c(C)sc(-c2c(-c3cccc(OC)c3)[nH]c3c2c(=O)[nH]c(=O)n3C)c1O | 43% (active)
CSc1ccc(CCNc2ncnc3onc(C)c23)cc1 | 98%
O=C(Nc1c(C(=O)N2CCN(c3ccccc3F)CC2)oc2ccccc12)c1ccco1 | 69%
CCOC(=O)c1c(NC(=O)c2cc3ccccc3c(=O)o2)sc2c1CCCC2 | 45% (active)
COc1ccc2c(c1)cc1c(=O)n(CC(=O)NC(C)C)nc(C)n12 | 78%
CCOC(=O)c1c(C)sc(-c2c(-c3cccc(Cl)c3)[nH]c3c2c(=O)n(C)c(=O)n3C)c1O | 113%
O=C(CSc1ncn(-c2ccccc2)n1)c1ccc(Cl)cc1 | 74%
CCOC(=O)c1cnc2c(C)cc(Cl)cc2c1NCCc1ccc(OC)c(OC)c1 | 31% (active)
COc1ccc(-n2c(=O)c3ccccc3n(CC(=O)NCCc3ccccc3)c2=O)c(OC)c1 | 74%
O=C(COCc1cc(-c2cccs2)on1)N1CCN(c2ccc(F)cc2)CC1 | 98%
CCCCN(c1ccccc1)c1ncnc2c1cnn2-c1ccc(Cl)cc1 | 87%
CCOc1ccccc1CNC(=O)CSc1nnc(C)c2c(C)n(-c3ccccc3)nc12 | 83%
CCOC(=O)c1sc2cccc(F)c2c1S(=O)(=O)Nc1ccccc1F | 99%
COc1cc(OC)c(NC(=O)c2cc(C)nc3c2c(C)nn3-c2ccc(C)cc2)cc1Cl | 103%
CCCn1c2ccccc2c2cnn(CC(=O)NCCc3ccc(C)cc3)c(=O)c21 | 128%
CCOC(=O)N1CCc2c(sc3c2c(=O)n(CCc2ccccc2)c(=O)n3Cc2c(F)cccc2Cl)C1 | 85%

Compound | survival
O=C(CSc1oc(-c2ccccc2)nc1S(=O)(=O)c1ccc(Cl)cc1)Nc1ccc(F)cc1 | 162%
CCOC(=O)CN1C(C(=O)c2ccccc2)=C(OC(=O)c2ccccc2)c2ccccc2S1(=O)=O | 56%
COc1cccc(NS(=O)(=O)c2ccc3[nH]cc(C(=O)N(C)C4CCCCC4)c(=O)c3c2)c1 | 98%
Cc1ccc(-n2ncc3c(NCCC4=CCCCC4)ncnc32)cc1 | 20% (active)
Cc1cccc(N2CCN(C(=O)c3ccc(CS(=O)c4cccc(Cl)c4)o3)CC2)c1C (configuration not stated) | 51% (active)
Cc1cccn2c(=O)c(C(=O)NCCc3ccc(Cl)cc3)cnc12 | 83%
CNC(=O)c1ccc(CSc2nc3cccnc3n2Cc2cccc(F)c2)cc1 | 118%
COc1ccccc1N(CC(=O)Nc1ccccc1C(F)(F)F)S(=O)(=O)c1ccc(C)cc1 | 64%
O=C(Nc1ccc2nc(SCC(=O)N3CCOCC3)sc2c1)c1ccc(Cl)cc1 | 68%
COc1cc(OC)c(OC)cc1CNCCSc1nnnn1-c1ccccc1 | 61%
CCCOc1cccc(C(=O)N(Cc2cc(OC)c(OC)c(OC)c2)C2CCS(=O)(=O)C2)c1 (configuration not stated) | 43% (active)
CCOc1ccc(-c2nn(-c3ccc(F)cc3)c3c2cnc2ccc(F)cc23)cc1 | 81%
O=C(NCCc1nc2ccccc2n1Cc1ccccc1F)c1ccc(F)cc1 | 81%
O=C(NCC(c1cccnc1)N1CCc2ccccc21)c1cccc(F)c1 (configuration not stated) | 44% (active)
CC(C)CCNC(=O)CSc1c2c(nc3ccc(Cl)cc13)CCCC2 | 51% (active)
O=c1c2oc3ccccc3c2n(Cc2ccccc2F)c(=O)n1Cc1ccco1 | 77%
O=C(Cn1c2ncccc2c(=O)n1-c1ccccc1)NCc1ccccc1Cl | 68%
Cc1ccc(NC(=O)N2CCc3c(sc4c3CCCC4)C2c2ccccc2)cc1F (configuration not stated) | 102%
CCc1nc2ccccc2n2c(-c3ccccc3)c3c(=O)n(C)c(=O)n(C)c3c12 | 75%
CCN(CC)S(=O)(=O)c1ccc(-c2nnc(SCC(=O)Nc3nc4ccccc4s3)o2)cc1 | 66%

Source: PubChem BioAssay AID463173 (ICCB-Longwood Screening Facility, Harvard Medical School, 2010)
